Measured values from PubChem BioAssay (NCI).
Compounds without any hit were thinned out: in the full panel of roughly 83,000, 20% have a hit.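 96-well plates, one dose, 48 hours. Percent growth reported; active if below 10.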 Unmarked numbers belong to inactive results. The source made the active and inactive calls.

These compounds were tested on MDA-MB-468 breast (assay: NCI-60 one-dose screen, 48 h (100 = growth as untreated, 0 = no growth, -100 = all killed)). Conditions: 10 µM unless noted.

SMILES | growth
O=C(Nc1ncc(Cc2ccccc2Cl)s1)c1cccs1 | 33.6%
CC(=O)c1ccc(Nc2nc(SCC(C)C)nc(-c3ccccc3)c2C#N)cc1 | 73.7%
O=C(O)CCN1CCN(c2cccc(Cl)c2)CC1 | 103%
O=C(CN1CCN(c2ccc(Cl)cc2)CC1)N1CCN(c2nnc(-c3ccccc3)c(-c3ccccc3)n2)CC1 | 35.1%
COc1cccc2c(=O)c3c(sc12)c(NCCN(C)C)nc1ccccc13 | 12.7%
Brc1cccc(-c2cc(-c3cnc4c(c3)OCCO4)n[nH]2)c1 | 7.76% (active)
O=[N+]([O-])c1ccc(N/N=C(/C(=N/Nc2ccc([N+](=O)[O-])cc2)c2ccccc2)c2ccccc2)cc1 | 80.6%
O=C1c2c(c3c4cccnc4[nH]c3c3ccc4ccccc4c23)C(=O)N1CCN1CCOCC1 | 62.8%
Nc1nc2c3ccncc3cc(-c3cccc(Cl)c3)c2c2cnccc12 | 36.6%
C#Cc1nc(C2=C(C)C(OC(C)=O)/C(=N/OC(C)=O)C2)cs1 (stereo not given) | -60.7% (active)
COC(=O)[C@]12CC[C@@H](C)[C@H](C)[C@@H]1C1=CC[C@@H]3[C@@]4(C)C(C=O)=C[C@@](C)(COC(C)=O)[C@@H]4[C@H](O)C[C@@]3(C)[C@]1(C)CC2 | -19.2% (active)
O=S(=O)(NCCNc1nccc(-c2c(-c3cccc(O)c3)nc3occn23)n1)c1ccc(Br)cc1 | 26.6%
O=C(Nc1ccc(-n2ccc3c(NC(=O)c4ccccc4)nccc32)cc1)c1ccc(N2CCOCC2)c(C(F)(F)F)c1 | 42.7%
Cc1ccc(-c2nc(-c3cn(C)c4ncccc34)cs2)cc1 | -50.2% [100 µM] (active)
COc1cc(F)c(/C=C/c2cc(/C=C/c3cc(OC)c(OC)cc3F)on2)cc1OC | 77.6%
CC(=O)OCC(=O)[C@@]1(O)[C@H](C)C[C@H]2[C@@H]3C=C(C)C4=Cc5c(cnn5-c5ccc(F)cc5)C[C@]4(C)[C@H]3[C@@H](O)C[C@@]21C | -22.6% (active)
Cn1c2ccc(Cl)cc2c2nn(C(=O)c3ccccc3)c(=O)nc21 | 103%
COc1nc2c(c(=O)n1C)CN(Cc1ccccc1)C=N2 | 97.6%
CCc1ccc(OC(=O)CCl)cc1 | 116%
O=C(Nc1cccc(C(F)(F)F)c1)Oc1ccc(Cl)c2cccnc12 | -27.2% (active)

SMILES | growth
C[C@]12CCC(=O)C=C1CC[C@H]1[C@@H]3C[C@@H](O)[C@](O)(C(=O)CO)[C@@]3(C)C[C@H](O)[C@@]12F | 128%
O=C1c2ccc3c4c(ccc(c24)C(=O)N1CCNCc1ccccc1)C(=O)N(CCNCc1ccccc1)C3=O | -62.9% (active)
O=C(/C=C/C12c3ccccc3C(c3ccccc31)C1C(=O)NC(=O)C12)c1ccc(F)cc1 (stereo not given) | -25% (active)
Nc1ccc(NC(=O)c2ccccc2)c2c1C(=O)c1ccccc1C2=O | 107%
COc1ccc2c(c1)c(CC(=O)NCCOCCOCC(=O)Nc1ccc(OC)c(C(N)=O)c1O)c(C)n2C(=O)c1ccc(Cl)cc1 | 88.6%
O=C(Cc1ccc(/C=C/C(=O)c2ncc[nH]2)cc1)Nc1ccc(Cl)cc1 | 9.49% (active)
FC(F)(F)Oc1ccc2nc3nc4ccc[nH]c4cc3c2c1 | -25.5% (active)
Cc1sc2nc3[nH]/c(=C\c4ccc(Cl)cc4)c(=O)n3c(=O)c2c1C | 101%
COCCCOc1cc(C[C@@H](C[C@H](N)[C@@H](O)C[C@H](C(=O)NCC(C)(C)C(N)=O)C(C)C)C(C)C)ccc1OC | 101%
Cc1nn(-c2ccccc2)c(Cl)c1C(CC(=O)c1ccc(Cl)cc1)CC(=O)c1ccc(Cl)cc1 | 87.7%
CCN(CCO)CCNc1ccc(C)c2sc3cc(OC)ccc3c(=O)c12 | 87.7%
O=C(CSc1nnc(-c2ccc3nc(-c4ccc(Cl)cc4)[nH]c3c2)o1)Nc1ccc(C(=O)/C=C/c2ccc(Cl)cc2)cc1 | 100%
Nc1ccccc1NC(=O)c1ccc(NC(=O)C/C=C/c2cccnc2)cn1 | -19.6% (active)
COc1ccc(CN2C(=O)/C(=C\C(=O)c3ccc(OCCN4CCCCC4)cc3)c3ccccc32)cc1 | 53.3%
O=c1[nH]cnc2c1C(c1ccc(Br)cc1)c1sc3c(F)cccc3c1O2 (stereo not given) | 105%
COc1ncc(F)c(OC)n1 | 98.7%
CC/C(=C/c1c(O)cccc1OC)c1ccc2c(OC)cccc2[o+]1 | 95.1%
Nc1nc(N)c2c(n1)NC(c1ccc(F)cc1)C1CCc3ccccc3C1=N2 (stereo not given) | 5.4% (active)
COc1cccc2c1C(=O)c1c(O)c3c(c(O)c1C2=O)C[C@@](O)(C(=O)CO)C[C@@H]3O[C@H]1C[C@H](N)[C@@H](O)[C@H](C)O1 | -57% (active)
CCOC(=O)/C(F)=C/C1CC1C1CCCCC1 (stereo not given) | 96.9%
